Among all 4,000 compounds or so, about 350 (8.8%) were called active.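 How the source made its calls: active means calcium fluorescence ratio at least three times the spread of buffer wells, meaning a non-specific response in parental cells; inactive means the rest.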 The sample as a whole holds a higher share of actives than the screen did.

The nature of the assay: nonspecific Ca2+ signal without MrgX1 expression – cell-based, Fluo-4 calcium flux, duplicate, agonist mode, counter-screen for MrgX1 agonist project, primary screen (AID 624115). The note with it: parental HEK293, Fluo-4 calcium fluorescence (FDSS), at 10 µM; stronger effect = higher value. (In general: Calcium flux is commonly read through the fluorescence of an indicator in the cells.)
On to `CCCCC(=O)N/N=C/c1c(O)n(CC)c(=S)n(CC)c1=O`, for which the fluorescence ratio F(max-min)/F0 is 78.9 (active).

Regarding `CCCCCn1c(=O)c(C(=O)NCc2ccccc2)c(O)c2ccccc21`, the fluorescence ratio F(max-min)/F0 entry is “inactive”.

`C=CCN1C(=O)C2(C(C(=O)OCC)=C(N)Oc3c2c(=O)oc2ccccc32)c2ccccc21` (stereo not given): the fluorescence ratio F(max-min)/F0 entry is “inactive”.

`O=C(CCN1CCCCC1)NCC(=O)Nc1ccc(Br)cc1C(=O)c1ccccc1`: the fluorescence ratio F(max-min)/F0 result was “inactive”.

Turning to `COc1ccc(S(=O)(=O)NCc2ccc(C(=O)N3CCC4(CC3)OCCO4)cc2)cc1`, the fluorescence ratio F(max-min)/F0 result is “inactive”.
